Measured values: PubChem BioAssay AID1029 (Sanford-Burnham Center for Chemical Genomics, 2008)
Screen size: about 110,000 compounds; about 80 (0.07%) were called active.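 The calls were made as follows: active = inhibition above the mean of the plate negative controls plus 5 SD (cut at about 13% in these data); inactive = the rest.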 Only a selection was taken, and actives are over-represented in it overall.

Assay: inhibitors of macrophage phagocytosis, primary screen, imaging, J774A.1 cells, IgG beads (AID 1029);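 also: phagocytic index as fraction of beads internalized from green versus red external bead signal; plate controls were DMSO negative control for no effect and cytochalasin-D positive control for full effect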
Details: J774A.1 macrophage IgG-bead phagocytosis, at 5 µM, active compounds read high

inhibition, inactive:
COc1ccc(S(=O)(=O)NC(C)C)cc1C(=O)NC1CCCCC1 -3.85%, Cc1ccccc1N(C(=O)Cc1cccs1)C(C(=O)NC1CCCCC1)c1cn(C)nc1C (stereo not given) -10.4%, CCn1ncc(CNC(=O)C2(C)CC2(Br)Br)c1C (stereo not given) -2.71%, COc1ccc(C2CC(c3ccccc3)=NN2C(=O)CSc2nccc(=O)[nH]2)cc1 (stereo not given) -11.3%, Cc1cc(NCc2ccco2)n2c(nc3ccccc32)c1C#N -1.3%, CCc1ccc(NC(=O)CC2C(=O)NCCN2C(=S)Nc2ccccc2)cc1 (stereo not given) 0.25%, COc1ccc(/C=N/NC(=O)c2ccc(Cl)cc2)cc1COC(C)=O -2.06%, CC(C)(C)C(=O)NC(NC(=S)Nc1ccc(S(N)(=O)=O)cc1)C(Cl)(Cl)Cl (stereo not given) -10.5%, CCCOc1ccc(NC(=O)C2OC3OC(C)(C)OC3C3OC(C)(C)OC23)cc1 (stereo not given) -11.4%, CCc1cccc(NC(=O)CCC(=O)O)c1 -2.13%, COC(=O)c1c(NC(=O)CN2CCN(S(=O)(=O)c3ccccc3[N+](=O)[O-])CC2)sc2c1CCC(C)C2 (stereo not given) -4.89%, CCC1C=C(c2ccccc2)C=CN=C1N(CC)CC (stereo not given) -1.57%, Cc1ccc(C(=O)Oc2coc(CSc3nnc(NC(=O)c4cccs4)s3)cc2=O)cc1C -0.5%, O=C(NC(=S)Nc1cc(C(F)(F)F)ccc1N1CCOCC1)c1ccc(-c2cccc(Cl)c2)o1 -11.9%, COc1cc(/C=C/C(=O)O)cc(S(=O)(=O)Nc2ccccc2SC)c1OC -5.74%, COCCNC(=S)N/N=C/c1c(C)[nH]c2ccccc12 -8.64%, c1ccc(-c2cc3c(NCC4COc5ccccc5O4)ncnc3s2)cc1 (stereo not given) -5.69%, CCCNC(=O)NC(=O)COC(=O)CC(NC(N)=O)c1ccc(Cl)cc1 (stereo not given) -1.97%, O=C(Cn1cc(C(F)(F)F)ccc1=O)N/N=C/c1ccc(Cl)cc1Cl -1.82%, COc1ccc(OCC(=O)Nc2cc(C)c(Cl)cc2OC)c([N+](=O)[O-])c1 -2.85%
